Compound activity as filed in PubChem.
AID923: qHTS Assay for Allosteric/Competitive Inhibitors of Caspase-1: Spectroscopic Profiling in AFC Spectral Region | compound fluorescence, AFC spectral region (405/520 nm) | Potency, µM (highest dose often 57.5 µM), without a hit: top-dose fluorescence increase, usual class: activators | AID 923, 2007 | actives 1.1% (n = 75,000); note: potency is the fitted concentration of half-maximal effect; 0% is about no effect
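Titrations up to 57 uM read every 20 sec for 3 min (405/520 nm) with 50 nM caspase 1 and 5 uM Ac-WEHD-AFC, pH 7.5 HEPES buffer. Fluorescence-vs-time intercept gave baseline, scaled against on-plate AFC standard.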
4MU fluor: qHTS Assay for Spectroscopic Profiling in 4-MU Spectral Region | compound autofluorescence, 340/450 nm, 4-MU equivalents; stronger effect = higher value | max dye-equivalent concentration, M | actives 11% (n = 59,000) | AID 589, 2007; in the data active = max dye-equivalent concentration above about 10 nM; inconclusive = mostly about 1.1 nM to 9.6 nM
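Intrinsic fluorescence at 340/450 nm (ex/em) was read after 15 min at room temperature in pH 8.0, 100 mM Tris. Each compound concentration expressed as 4-MU-equivalent concentration from a six-point 4-MU standard series on each plate.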
A350 fluor: qHTS Assay for Spectroscopic Profiling in A350 Spectral Region; actives 11% (n = 59,000); max dye-equivalent concentration, M; Compound autofluorescence, 340/450 nm, Alexa 350 dye-equivalents; stronger effect = higher value; in the data active = max dye-equivalent concentration above about 10 nM; inconclusive = mostly about 1.1 nM to 9.6 nM
CRE Fsk mod: Cell signaling CRE-BLA (Fsk stim); CHO CRE-bla reporter (cAMP response element driving beta-lactamase), forskolin EC10, beta-lactamase ratio; Potency, µM (series often up to 38.2 µM), for the others: top-dose activity change, negative = inhibition, most hits filed as activators; actives 2.5% (n = 71,000); AID 662, 2007; active = well fitted activation curve with a large enough effect in the signal ratio, with a control signal flat, not every such curve was filed as active; inconclusive = small, poorly fitted or top-dose-only effect, or effect the other way, or a change in a side signal; the % refers to the signal ratio; note: potency is the fitted concentration of half-maximal effect; % of control where 0% means no effect
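CHO CRE-bla cells, overnight plating in Opti-MEM with 0.5% dialyzed FBS; cpd titration + EC10 NKH 477, 3 h 37 °C; CCF4 2 h RT; ex 405/em 460 vs 530 ratio → %Activity, AC50.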
HADH2 inhib: qHTS Assay for Inhibitors of HADH2 (Hydroxyacyl-Coenzyme A Dehydrogenase, Type II). actives 3.4% (n = 73,000). 3-hydroxyacyl-CoA dehydrogenase type-2 (Homo sapiens), Q99714. Potency, µM (top dose mostly 57.1 µM), for the others: top-dose activity change, negative = inhibition, most hits filed as inhibitors. recombinant HADH2, NADH fluorescence, beta-hydroxybutyryl-CoA. AID 886, 2007; note: potency is the fitted concentration of half-maximal effect; % is set by controls: 0 for no effect and ±100 for the full control effect; nearly all actives have a fitted effect of over 60% in size
Target sequence (Q99714 whole entry, looked up, one chain of several): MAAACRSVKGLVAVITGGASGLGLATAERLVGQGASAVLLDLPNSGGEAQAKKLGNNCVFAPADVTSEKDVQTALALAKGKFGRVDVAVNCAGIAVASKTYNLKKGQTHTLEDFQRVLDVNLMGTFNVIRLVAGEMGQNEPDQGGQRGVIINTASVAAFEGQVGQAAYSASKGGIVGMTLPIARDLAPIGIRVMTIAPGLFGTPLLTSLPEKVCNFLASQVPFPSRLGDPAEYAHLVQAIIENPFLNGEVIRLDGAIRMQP
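Activity measured as NADH fluorescence gain (360/450 nm), taken as the change between first and last reads of a 4-min kinetic run. Conditions: pH 9.0 Tris buffer, 20 nM E. coli-expressed His-tagged enzyme, 1 mM NAD+, 90 uM beta-hydroxybutyryl-CoA; 15-min compound preincubation.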
HSD17B inh: qHTS Assay for Inhibitors of HSD17B4, hydroxysteroid (17-beta) dehydrogenase 4; recombinant HSD17B10, NADH fluorescence kinetic; actives 7.6% (n = 75,000); Potency, µM (titrated, usually from 57.1 µM), for the others: at the highest dose activity change, negative = inhibition, actives largely listed as inhibitors; 3-hydroxyacyl-CoA dehydrogenase type-2 (Homo sapiens), Q99714;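 note: the protocol describes HADH2 (HSD17B10) and not the HSD17B4 of the title; potency is the fitted concentration of half-maximal effect; % is set by controls: 0 for no effect and ±100 for the full control effect; nearly all actives have a fitted effect of over 70% in size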
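Activity followed as NADH fluorescence increase (ex 360, em 450 nm) every 30 seconds for 4 min, using final 90 uM beta-hydroxybutyryl CoA and 1 mM NAD+. Recombinant His-tagged enzyme, 20 nM, pH 9.0 Tris buffer, 15 min compound preincubation.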
* = called active by the depositor; ! = a repeat was not active; [ ] = remark or other dose. Only some compounds are listed: those with a hit (about 14% of all), similar ones and a draw of the others. Unless noted, calls come from the whole dose curve; as a rule, active = well fitted curve in the direction sought with a large enough effect; inconclusive = small, poorly fitted or top-dose-only effect, or another doubt; inactive = no such curve, though single readings can be large; an effect the other way counts as inactive or inconclusive.

How did CN1CCN(c2ccc(Cl)cc2NC(=O)c2cccc(S(=O)(=O)N(C)C)c2)CC1 do in these assays?
AID923: -1%; 4MU fluor: inactive; A350 fluor: inactive; CRE Fsk mod: 5µM*; HADH2 inhib: 3%; HSD17B inh: 4%

Results for CCN1CCN(c2nc3c(C)cccn3c(=O)c2/C=C(\C#N)S(=O)(=O)c2ccccc2)CC1 ?
4MU fluor: 1.6e-08M*; A350 fluor: 2e-08M*

Results for CCc1nc(NC(C)C)c2oc3ccccc3c2n1 ?
AID923: 0%; 4MU fluor: inactive; A350 fluor: inconclusive; CRE Fsk mod: 1.6µM*; HADH2 inhib: 9%; HSD17B inh: -22%

Results for Cc1ccc(Cn2c(-c3nonc3N)nc3ccccc32)cc1 ?
AID923: -2%; 4MU fluor: inactive; A350 fluor: inactive; CRE Fsk mod: 10%; HADH2 inhib: 4%; HSD17B inh: -4%

What do the screens show for `CCC(C)c1ccc(O)c(NC(=O)c2ncn[nH]2)c1` (stereo unspecified)?
AID923: -2%; 4MU fluor: inactive; A350 fluor: inactive; CRE Fsk mod: -5%; HADH2 inhib: -10%; HSD17B inh: -2%

How did COc1cc(-c2ccc(=O)[nH]n2)ccc1OC(F)F do in these assays?
AID923: -4%; 4MU fluor: inconclusive; A350 fluor: inconclusive; CRE Fsk mod: 16µM*!; HADH2 inhib: 8%; HSD17B inh: -8%

What do the screens show for `Cc1noc(NS(=O)(=O)c2ccc(N3Cc4ccccc4C3=O)cc2)c1C`?
AID923: -4%; 4MU fluor: inactive; A350 fluor: inactive; CRE Fsk mod: 13µM*; HADH2 inhib: -3%; HSD17B inh: 4%

What do the screens show for `CCN1CCN(c2cc(C)c3cc(NC(=O)c4cncc(Br)c4)ccc3n2)CC1`?
AID923: 0%; 4MU fluor: inactive; A350 fluor: inactive; CRE Fsk mod: -26%; HADH2 inhib: -13%; HSD17B inh: -6%

What do the screens show for `CN(C)S(=O)(=O)c1cccc(C(=O)Nc2cc(Cl)ccc2O)c1`?
AID923: -4%; 4MU fluor: 6.4e-08M*; A350 fluor: 4.2e-08M*; CRE Fsk mod: 0%; HADH2 inhib: 0%; HSD17B inh: 4%

How did C/C(=C\c1cc(C(=O)O)c(C)o1)CO do in these assays?
AID923: 3%; 4MU fluor: 2e-08M*; A350 fluor: 2.5e-08M*; CRE Fsk mod: -6%; HADH2 inhib: 0%; HSD17B inh: -3%

What do the screens show for `Nc1nc2sc3c(c2c(=O)s1)CCCC3`?
AID923: -1%; 4MU fluor: inactive; A350 fluor: inactive; CRE Fsk mod: inconclusive; HADH2 inhib: -10%; HSD17B inh: inconclusive

Results for CCOC(=O)c1cnc2sc3c(n2c1=O)CCCC3 ?
AID923: 5%; 4MU fluor: 2.8e-06M*; A350 fluor: 4.2e-06M*; CRE Fsk mod: inconclusive; HADH2 inhib: inactive; HSD17B inh: 32µM*

How did CCCn1c(SCCc2ccccc2)nc2c1c(=O)[nH]c(=O)n2C do in these assays?
AID923: 1%; 4MU fluor: inactive; A350 fluor: inactive; CRE Fsk mod: inconclusive; HADH2 inhib: -27%; HSD17B inh: 4%

Results for O=C(O)[C@H]1CCCNC1 ?
AID923: -5%; 4MU fluor: inactive; A350 fluor: inactive; CRE Fsk mod: 6%; HADH2 inhib: 18%; HSD17B inh: -5%
